Consider 86 molecules from article PMC4336329 (PLoS ONE, 2015).

Structures are written as SMILES. In all, about 310,000 compounds went through this assay and about 2,200 (0.71%) showed an effect of 50% or more. Effects have a minus sign here. The sample holds strong results, similar compounds and a random draw of the others, so the mix is not that of the screen.

For this test, the target named is human ether-à-go-go-related gene (hERG) potassium channel (human, UniProt Q12809). In words: primary screen, population patch clamp on CHO cells stably expressing hERG; higher = less effect of the substance.
human ether-à-go-go-related gene (hERG) potassium channel, sequence (Q12809 whole entry, looked up): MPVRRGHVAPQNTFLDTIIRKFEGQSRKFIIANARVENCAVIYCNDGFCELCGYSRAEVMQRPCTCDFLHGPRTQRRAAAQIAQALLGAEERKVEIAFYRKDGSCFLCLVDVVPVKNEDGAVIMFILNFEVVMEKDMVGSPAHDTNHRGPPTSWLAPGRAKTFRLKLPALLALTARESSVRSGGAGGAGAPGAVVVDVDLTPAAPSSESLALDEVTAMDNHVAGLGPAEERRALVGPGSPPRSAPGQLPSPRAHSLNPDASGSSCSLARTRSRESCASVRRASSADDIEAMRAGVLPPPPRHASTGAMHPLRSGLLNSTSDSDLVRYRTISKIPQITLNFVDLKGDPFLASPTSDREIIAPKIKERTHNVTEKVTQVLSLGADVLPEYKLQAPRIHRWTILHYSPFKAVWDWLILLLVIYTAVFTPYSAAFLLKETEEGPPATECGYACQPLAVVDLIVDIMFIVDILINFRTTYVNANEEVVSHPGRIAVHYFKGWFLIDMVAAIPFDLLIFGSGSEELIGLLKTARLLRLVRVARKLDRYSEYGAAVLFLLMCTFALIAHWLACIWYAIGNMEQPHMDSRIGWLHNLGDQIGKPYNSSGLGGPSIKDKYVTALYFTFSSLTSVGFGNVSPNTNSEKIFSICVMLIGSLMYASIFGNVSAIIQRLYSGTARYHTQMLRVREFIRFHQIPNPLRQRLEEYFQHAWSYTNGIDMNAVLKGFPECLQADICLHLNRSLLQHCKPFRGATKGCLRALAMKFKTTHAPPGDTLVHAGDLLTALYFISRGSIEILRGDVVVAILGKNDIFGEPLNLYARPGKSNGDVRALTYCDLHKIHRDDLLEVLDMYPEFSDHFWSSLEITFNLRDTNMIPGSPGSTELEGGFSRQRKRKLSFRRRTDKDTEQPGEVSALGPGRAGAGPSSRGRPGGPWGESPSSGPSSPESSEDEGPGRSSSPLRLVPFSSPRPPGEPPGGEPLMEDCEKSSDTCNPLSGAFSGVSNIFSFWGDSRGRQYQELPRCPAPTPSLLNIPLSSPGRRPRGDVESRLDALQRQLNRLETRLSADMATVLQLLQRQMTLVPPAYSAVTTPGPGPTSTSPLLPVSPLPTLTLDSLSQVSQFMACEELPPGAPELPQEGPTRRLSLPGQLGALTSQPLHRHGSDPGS
For the molecule `CCCc1cc(C(=O)N2CCCC(N3CCN(c4ccccc4C)CC3)C2)n(C)n1` (centres unmarked), the “hERG current change (%, negative = inhibition) at 1uM” value is given as 3.48%.
The figure for `Cc1ccc(OCC(O)Cn2c(=N)n(CCN3CCCCC3)c3ccccc32)cc1.Cl` (centres unmarked) is -30.1%.
As for `COc1cc(CNCCc2ccccc2)ccc1OCc1ccc(Cl)nc1.Cl`, the “hERG current change (%, negative = inhibition) at 1uM” value was -0.117%.
The figure for `O=C(CCN1CCN(c2ccccc2)CC1)Nc1ccc(Cl)cc1` is 9.14%; for `Cn1c(CCN2CCCCC2)nc2cc(NS(=O)(=O)c3ccc(Cl)cc3)ccc21` it is -59.1%.
Under `O=C(CN1CCCCCC1)Nc1ccc(Cl)cn1` stands 6.51%.
The figure for `O=C(CNc1ccc(F)cc1)N/N=C/c1c(O)ccc2ccccc12` is 6.94%; for `CON(c1nc(Cl)nc(N(C)C)n1)S(=O)(=O)c1ccccc1Cl` it is 6.38%; for `C=CCn1c(SCC(=O)N2CCCC2=O)nc2sc(CC)cc2c1=O` it is -20%.
For the molecule `Cc1ccc(Cn2c(C3CCCN3c3nc(C)cs3)nc3cc(C(F)(F)F)ccc32)cc1` (centres unmarked), the “hERG current change (%, negative = inhibition) at 1uM” value was 8.04%.
For the molecule `O=C(Cc1ccccc1)Nc1ccc(SC(F)F)cc1`, the “hERG current change (%, negative = inhibition) at 1uM” value is listed as 2.98%.
As for `CCCCCCCNC(=O)C1(CC2CC(c3ccc(Cl)cc3)=NO2)CCN(C(=O)CCCCCBr)CC1` (centres unmarked), the “hERG current change (%, negative = inhibition) at 1uM” value was -52.1%.
Turning to `CCc1ccc2oc(-c3ccc(OC)cc3)cc(=[NH+]c3cccc(C(=O)O)c3)c2c1.F[B-](F)(F)F`, the “hERG current change (%, negative = inhibition) at 1uM” value was found to be 4.56%.
For `COc1ccc(S(=O)(=O)N2N=C(c3ccc(NS(C)(=O)=O)cc3)CC2c2ccco2)cc1` (centres unmarked), the “hERG current change (%, negative = inhibition) at 1uM” value is -69.6%.
Under `Cc1ccc2nc(SCC(=O)N3CCCCC3)nc(=O)n2c1` stands 12.4%; under `Cc1cc(C)nc(SCC(=O)N(C)CC(=O)Nc2c(Cl)cccc2Cl)n1`, 7.52%; under `Cc1cc(N2CCOCC2)n2nc(C)c(-c3ccc(Cl)cc3)c2n1`, 7.28%.
Under `NC(=O)c1ccccc1NC(=S)NC(=O)CCc1ccccc1` stands 6.72%; under `CC(Cc1ccccc1)NCC(=O)Nc1cc(N(C)C)nc2ccccc12.O=C(O)C(=O)O` (centres unmarked), -73.5%; under `C/C(Cn1nc([N+](=O)[O-])cc1C)=N\NC(=O)COc1ccc(Cl)cc1Cl`, -51.3%.
Under `O=C(N/N=C/c1ccc(-c2cccc([N+](=O)[O-])c2)o1)[C@H]1C[C@@H]1c1ccccc1` stands 3.49%; under `Cc1nc2ccccc2n1C1CCN(CC(=O)NCc2ccc(F)cc2)CC1`, -23.3%.
On to `O=C(Nc1cc(C(F)(F)F)ccc1Cl)C(NCc1ccccc1)c1ccccc1` (centres unmarked), for which the “hERG current change (%, negative = inhibition) at 1uM” value is on record as 15.6%.
Under `O=S(=O)(NC1CC1)c1ccc(F)c(F)c1` stands 10.1%; under `CCOC(=O)N1CCN(CC(=O)Nc2ccc(C)cc2)CC1`, 6.17%.
The figure for `COc1ccc(CN2CCC(n3nccc3NC(=O)C3CCCC3)CC2)c(OC)c1` is -70.6%.
For `O=C(Cc1csc(-c2ccccc2)n1)NCc1ccc(F)cc1`, the “hERG current change (%, negative = inhibition) at 1uM” value turned out to be 4.14%.
`Cc1ccc(NC(=O)c2ccc(CSc3nnc(C)s3)cc2)c(C)c1`: the “hERG current change (%, negative = inhibition) at 1uM” value amounted to 9.08%.
The figure for `Cc1ccc(S(=O)(=O)N2CCOCC2)cc1NC(=O)COC(=O)CNC(=O)c1ccc(C(C)(C)C)cc1` is 20.2%; for `Cc1nc2c(ccc3nc(NC(=O)c4ccc5c(c4)OCCO5)sc32)s1` it is -86.6%; for `O=C(Nc1ccnn1C1CCN(Cc2ccccc2)CC1)C1CCCC1` it is -15.9%.
The figure for `COc1ccc(C[C@H]2CN3C(=NC[C@H]3C)N2CCNC(=O)CCC2CCCCC2)cc1` is -51.9%; for `CCOC(=O)c1cnc(N)nc1C(F)(F)F` it is -2.92%; for `CCOc1ccccc1NC(=O)N1CCC(C(=O)c2ccc(F)cc2)CC1` it is 9.5%.
The figure for `CC1CCCCN1CCNC(=O)CCc1nnc2n(Cc3ccccc3)c(=O)c3ccccc3n12` (centres unmarked) is -8.67%; for `CN(C)c1ccc(NC(=O)CN2CCC(C(=O)c3ccc(F)cc3)CC2)cc1` it is -4.93%.
With `Cc1cc2cc3c(=O)[nH]c(=O)[nH]c3nc2cc1C`, the “hERG current change (%, negative = inhibition) at 1uM” value is on record as 12.1%.
For the molecule `O=C(O)c1cn(Cc2ccccc2)c2ccc(Cl)cc2c1=O`, the “hERG current change (%, negative = inhibition) at 1uM” value was -84.4%.
Under `CCOc1ccc(Cc2noc3c2C(=O)CCC3)cc1OCC` stands 23.3%; under `CCOC(=O)c1c(CN(CC)CC)n(C)c2cc(Br)c(O)cc12.Cl`, -45%.
Under `O=C(c1ccc(O)cc1)c1ccc(Cl)cc1` stands -3.35%; under `CCCN1CCC(=O)N([C@H](CO)c2ccccc2)CC1`, 9.74%; under `COC(=O)c1cc(NC(=O)CSc2nnc(N)s2)ccc1Cl`, 13.6%.
Under `Br.N=C1c2ccccc2CN1NC(=O)C1CC1` stands 7.71%; under `CSc1ccc(CN(C)CCc2ccccn2)cc1.O=C(O)C(=O)O`, -21.3%.
On to `O=C(O)Cn1c(=O)c2c(c3ccccc31)CCC2`, for which the “hERG current change (%, negative = inhibition) at 1uM” value is recorded as 11.5%.
Take `COCCCNC(=O)CCc1nc2cccnc2n1Cc1ccccc1`: the “hERG current change (%, negative = inhibition) at 1uM” value is listed as -11.9%.
For the molecule `COc1ccccc1N(CC(=O)NC1CCCC1)C(=O)CCC(=O)Nc1cc(C)on1`, the “hERG current change (%, negative = inhibition) at 1uM” value is given as 8.06%.
The figure for `COc1ccc(S(=O)(=O)Nc2ccccc2OC)cc1NC(=O)c1cc2ccccc2oc1=O` is -4.91%; for `O=C(N1CCOCC1)N1c2ccccc2CC(N2CCOCC2)c2ccccc21` (centres unmarked) it is 17%; for `CCOC(=O)c1ccc(NCc2cccnc2)cc1` it is 8.24%.
Regarding `C=CCN=C1SC(C)C(=O)N1S(=O)(=O)c1ccccc1` (centres unmarked), the “hERG current change (%, negative = inhibition) at 1uM” value is listed as 4.31%.
The figure for `CCCCN(C(=O)/C=C/c1ccco1)c1c(N)n(Cc2ccccc2)c(=O)[nH]c1=O` is 7.19%; for `CCOc1cccc2sc(N(CCN(CC)CC)C(=O)c3cccc([N+](=O)[O-])c3)nc12.Cl` it is -44.9%; for `CCOC(=O)c1c(C)nc2ncccn12` it is 2.38%.
Under `COCCSc1nnc(NC(=O)C2CC(=O)N(C3CCCC3)C2)s1` (centres unmarked) stands 16%; under `Cc1ccc(NC(=O)CSCC(=O)NCc2cccc(C(F)(F)F)c2)cc1`, 6.6%.
The figure for `CN(C)S(=O)(=O)c1ccc(C(=O)NCc2ccccn2)cc1` is 14.5%; for `O=C(C1CCCN(S(=O)(=O)c2cccc3cccnc23)C1)N1CCN(c2ccccc2F)CC1` (centres unmarked) it is -27.5%; for `CC(=O)c1c(N2CCN(c3ccc(F)cc3)CC2)nc(=S)n(-c2ccccc2)c1C` it is -69.3%.
Regarding `CCOC(=O)CSc1c(-c2ccc(Cl)cc2)[nH]c2ccccc12`, the “hERG current change (%, negative = inhibition) at 1uM” value was 1.02%.
Regarding `COc1cccc(C(=O)C2CCCN(Cc3cccn3-c3ccccn3)C2)c1` (centres unmarked), the “hERG current change (%, negative = inhibition) at 1uM” value is on record as -84%.
Under `Cc1ccccc1OCCC(=O)Nc1ccc(F)c(Cl)c1` stands 13.7%; under `Cc1ccc(S(=O)(=O)c2cc3c(=O)n4ccccc4nc3n(CC3CCCO3)c2=N)cc1C` (centres unmarked), 9.33%.
Under `Cc1ccc(N2C(=O)C(CN3CCCC3)C2c2ccccc2)cc1` (centres unmarked) stands -70.6%.
Regarding `COc1ccc(CCN(C)C2CCCN(S(=O)(=O)c3ccccc3)C2)cc1OC` (centres unmarked), the “hERG current change (%, negative = inhibition) at 1uM” value was -64.9%.
Under `CCc1ccc(CN2CCN(Cc3ccc(SC)cc3)CC2)cc1.O=C(O)C(=O)O` stands -27.1%; under `CCOc1ccc(S(=O)(=O)NCC2CCCO2)c2ccccc12` (centres unmarked), 4.4%; under `Cc1ccc(-c2nc(CN3CCCC(C(=O)N4CCOCC4)C3)c(C)o2)cc1` (centres unmarked), -9.44%.
As to `COc1ccccc1N1CCN(CCN(C(=O)c2ccc(F)cc2)c2ccccn2)CC1.Cl`, the “hERG current change (%, negative = inhibition) at 1uM” value is -57.8%.
The figure for `COC(=O)c1ccc(/C=N/OCC(=O)NCc2ccc(F)cc2)cc1` is 3.32%; for `Cl.O=C(OCCN1CCOCC1)c1ccc2c(c1)OCCO2` it is 8.19%.
Under `Cn1c([O-])c(Cc2cccc(Cl)c2Cl)c(=O)n(C)c1=O.[NH4+]` stands 17.5%; under `O=C(CSc1ccc2nnc(-c3ccccc3)n2n1)NCc1ccco1`, -65.8%; under `O=C(COC(=O)CCC(=O)c1ccccc1)NCCc1ccccc1`, 4.19%.
As to `Cc1cc(N2CCN(c3ccccc3)CC2)n2ncnc2n1`, the “hERG current change (%, negative = inhibition) at 1uM” value is -7.73%.
The figure for `Cc1ccc(S(=O)(=O)N(CC(O)CN2CCCCC2)c2cccc([N+](=O)[O-])c2)cc1` (centres unmarked) is -73.1%; for `O=C(N/N=C(\CC(=O)c1cccs1)C(F)(F)F)c1cccnc1` it is 12.7%; for `CC1(c2nnc(Cc3ccccc3)o2)CC(c2ccccc2[N+](=O)[O-])=NO1` (centres unmarked) it is 0.886%.
Under `CN(C)Cc1c(O)ccc2occ(C(=O)c3ccc(F)cc3)c12` stands -57.5%; under `COc1ccc(-c2ccnc3nc(N4CCN(c5ccccc5)CC4)nn23)cc1`, 14.9%.
For `CCCOc1ccc(C2c3c(oc4cc(C)c(C)cc4c3=O)C(=O)N2CCCN2CCOCC2)cc1` (centres unmarked), the “hERG current change (%, negative = inhibition) at 1uM” value was 7.1%.
The figure for `O=[N+]([O-])c1ccc(N2CCN(C(=S)Nc3ccccc3)CC2)cc1` is 5.2%; for `Cc1nnc(NC(=O)CN2C(=O)c3ccccc3S2(=O)=O)s1` it is 7.28%; for `O=C(NC1CC2CCCC(C1)N2Cc1ccccc1)c1ccc([N+](=O)[O-])cc1` (centres unmarked) it is -82.2%.
Under `Cc1cccc(C)c1OCC(O)CN1CCc2ccccc2C1.Cl` (centres unmarked) stands -24.3%.
